# How the values were obtained:
# Experiment in all cases: SPOT peptide array binding signal intensity (averaged, normalized) (arbitrary units (background-subtracted, floor 0; scale differs between SH3 domains)); higher = stronger binding of the SH3 domain to the peptide
# CaNbp2 = biological target: CaNbp2
# Outline: (§1)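 Binding signal is given in arbitrary units that differ between domains and is the normalized, background-subtracted spot intensity averaged across replicates. Each GST-SH3 fusion from one of four yeast species was made in E. coli BL21(DE3), purified on glutathione Sepharose and incubated at 10 μg/ml overnight at 4°C on cellulose-bound synthetic 15-mer peptides in which cysteines were replaced by serines. Detection used anti-GST antibody, an HRP anti-mouse secondary and luminol, followed by imaging and Genespotter quantification.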
# CaRvs167 = biological target: CaRvs167
# Outline: as §1
# CaRvs167-3 = biological target: CaRvs167-3
# Outline: as §1
# CaSho1 = biological target: CaSho1
# Outline: as §1
# CaSla1-D1-D2 = biological target: CaSla1-D1-D2
# Outline: as §1
# CaSla1-D3 = biological target: CaSla1-D3
# Outline: as §1
# ScAbp1 = biological target: ScAbp1
# Outline: as §1
# ScBbc1 = biological target: ScBbc1
# Outline: as §1
# ScBem1-D1 = biological target: ScBem1-D1
# Outline: as §1
# ScBzz1-D1 = biological target: ScBzz1-D1
# Outline: as §1
# ScBzz1-D2 = biological target: ScBzz1-D2
# Outline: as §1
# ScCyk3 = biological target: ScCyk3
# Outline: as §1
# ScFus1 = biological target: ScFus1
# Outline: as §1
# ScHof1 = biological target: ScHof1
# Outline: as §1
# ScHse1 = biological target: ScHse1
# Outline: as §1
# ScLsb1 = biological target: ScLsb1
# Outline: as §1
# ScLsb2 = biological target: ScLsb2
# Outline: as §1
# ScLsb3 = biological target: ScLsb3
# Outline: as §1
# ScLsb4 = biological target: ScLsb4
# Outline: as §1
# ScMyo3 = biological target: ScMyo3
# Outline: as §1
# ScMyo5 = biological target: ScMyo5
# Outline: as §1
# ScNbp2 = biological target: ScNbp2
# Outline: as §1
# ScPex13 = biological target: ScPex13
# Outline: as §1
# ScRvs167 = biological target: ScRvs167
# Outline: as §1
# ScSho1 = biological target: ScSho1
# Outline: as §1
# ScSla1-D1-D2 = biological target: ScSla1-D1-D2
# Outline: as §1
# ScSla1-D3 = biological target: ScSla1-D3
# Outline: as §1
# SpAbp1-D1 = biological target: SpAbp1-D1
# Outline: as §1
# SpBbc1 = biological target: SpBbc1
# Outline: as §1
# SpBzz1-D1 = biological target: SpBzz1-D1
# Outline: as §1
# SpBzz1-D2 = biological target: SpBzz1-D2
# Outline: as §1
# SpCyk3 = biological target: SpCyk3
# Outline: as §1
# SpHof1 = biological target: SpHof1
# Outline: as §1
# SpHof1-2 = biological target: SpHof1-2
# Outline: as §1
# SpHof1-3 = biological target: SpHof1-3
# Outline: as §1
# SpHse1 = biological target: SpHse1
# Outline: as §1
# SpLsb1 = biological target: SpLsb1
# Outline: as §1
# SpLsb4 = biological target: SpLsb4
# Outline: as §1
# SpMyo1 = biological target: SpMyo1
# Outline: as §1
# SpNbp2 = biological target: SpNbp2
# Outline: as §1
# SpPex13 = biological target: SpPex13
# Outline: as §1
# SpRvs167 = biological target: SpRvs167
# Outline: as §1
# SpSla1-D1-D2 = biological target: SpSla1-D1-D2
# Outline: as §1
# SpSla1-D3 = biological target: SpSla1-D3
# Outline: as §1
# AgAbp1 = biological target: AgAbp1
# Outline: as §1
# AgBbc1 = biological target: AgBbc1
# Outline: as §1
# AgBem1-D1 = biological target: AgBem1-D1
# Outline: as §1
# AgBzz1-D1 = biological target: AgBzz1-D1
# Outline: as §1
# AgBzz1-D2 = biological target: AgBzz1-D2
# Outline: as §1
# AgCyk3 = biological target: AgCyk3
# Outline: as §1
# AgFus1 = biological target: AgFus1
# Outline: as §1
# AgHof1 = biological target: AgHof1
# Outline: as §1
# AgHse1 = biological target: AgHse1
# Outline: as §1
# AgLsb1 = biological target: AgLsb1
# Outline: as §1
# AgLsb4 = biological target: AgLsb4
# Outline: as §1
# AgMyo5 = biological target: AgMyo5
# Outline: as §1
# AgNbp2 = biological target: AgNbp2
# Outline: as §1
# AgRvs167 = biological target: AgRvs167
# Outline: as §1
# AgSho1 = biological target: AgSho1
# Outline: as §1
# AgSla1-D1-D2 = biological target: AgSla1-D1-D2
# Outline: as §1
# AgSla1-D3 = biological target: AgSla1-D3
# Outline: as §1
# CaAbp1-D1 = biological target: CaAbp1-D1
# Outline: as §1
# CaAbp1-D2 = biological target: CaAbp1-D2
# Outline: as §1
# CaBbc1 = biological target: CaBbc1
# Outline: as §1
# CaBem1-D1 = biological target: CaBem1-D1
# Outline: as §1
# CaBzz1-D1 = biological target: CaBzz1-D1
# Outline: as §1
# CaBzz1-D2 = biological target: CaBzz1-D2
# Outline: as §1
# CaCyk3 = biological target: CaCyk3
# Outline: as §1
# CaFus1 = biological target: CaFus1
# Outline: as §1
# CaHof1 = biological target: CaHof1
# Outline: as §1
# CaHse1 = biological target: CaHse1
# Outline: as §1
# CaLsb1 = biological target: CaLsb1
# Outline: as §1
# CaLsb4 = biological target: CaLsb4
# Outline: as §1
# CaMyo5 = biological target: CaMyo5
# Outline: as §1
binder,measurement,setting,value
NLPKRKPPKLQGPFS,SPOT peptide array binding signal intensity,CaNbp2,2240
same,SPOT peptide array binding signal intensity,CaRvs167,1.67
same,SPOT peptide array binding signal intensity,CaRvs167-3,34.2
same,SPOT peptide array binding signal intensity,CaSho1,300
same,SPOT peptide array binding signal intensity,CaSla1-D1-D2,48
same,SPOT peptide array binding signal intensity,CaSla1-D3,0.5
same,SPOT peptide array binding signal intensity,ScAbp1,179
same,SPOT peptide array binding signal intensity,ScBbc1,6.25
same,SPOT peptide array binding signal intensity,ScBem1-D1,16
same,SPOT peptide array binding signal intensity,ScBzz1-D1,39.5
same,SPOT peptide array binding signal intensity,ScBzz1-D2,4
same,SPOT peptide array binding signal intensity,ScCyk3,113
same,SPOT peptide array binding signal intensity,ScFus1,162
same,SPOT peptide array binding signal intensity,ScHof1,1.25
same,SPOT peptide array binding signal intensity,ScHse1,1280
same,SPOT peptide array binding signal intensity,ScLsb1,0.5
same,SPOT peptide array binding signal intensity,ScLsb2,3.5
same,SPOT peptide array binding signal intensity,ScLsb3,328
same,SPOT peptide array binding signal intensity,ScLsb4,21.5
same,SPOT peptide array binding signal intensity,ScMyo3,63.2
same,SPOT peptide array binding signal intensity,ScMyo5,29.5
same,SPOT peptide array binding signal intensity,ScNbp2,475
same,SPOT peptide array binding signal intensity,ScPex13,2
same,SPOT peptide array binding signal intensity,ScRvs167,23
same,SPOT peptide array binding signal intensity,ScSho1,408
same,SPOT peptide array binding signal intensity,ScSla1-D1-D2,164
same,SPOT peptide array binding signal intensity,ScSla1-D3,12.5
same,SPOT peptide array binding signal intensity,SpAbp1-D1,498
same,SPOT peptide array binding signal intensity,SpBbc1,1.5
same,SPOT peptide array binding signal intensity,SpBzz1-D1,382
same,SPOT peptide array binding signal intensity,SpBzz1-D2,0.5
same,SPOT peptide array binding signal intensity,SpCyk3,1
same,SPOT peptide array binding signal intensity,SpHof1,117
same,SPOT peptide array binding signal intensity,SpHof1-2,3.25
same,SPOT peptide array binding signal intensity,SpHof1-3,475
same,SPOT peptide array binding signal intensity,SpHse1,722
same,SPOT peptide array binding signal intensity,SpLsb1,5
same,SPOT peptide array binding signal intensity,SpLsb4,756
same,SPOT peptide array binding signal intensity,SpMyo1,254
same,SPOT peptide array binding signal intensity,SpNbp2,82.5
same,SPOT peptide array binding signal intensity,SpPex13,5
same,SPOT peptide array binding signal intensity,SpRvs167,7.17
same,SPOT peptide array binding signal intensity,SpSla1-D1-D2,≤ 0
same,SPOT peptide array binding signal intensity,SpSla1-D3,1
FSRRQSMDIPSKNRN,SPOT peptide array binding signal intensity,AgAbp1,114
same,SPOT peptide array binding signal intensity,AgBbc1,69.8
same,SPOT peptide array binding signal intensity,AgBem1-D1,557
same,SPOT peptide array binding signal intensity,AgBzz1-D1,33
same,SPOT peptide array binding signal intensity,AgBzz1-D2,78.5
same,SPOT peptide array binding signal intensity,AgCyk3,3
same,SPOT peptide array binding signal intensity,AgFus1,248
same,SPOT peptide array binding signal intensity,AgHof1,67.5
same,SPOT peptide array binding signal intensity,AgHse1,550
same,SPOT peptide array binding signal intensity,AgLsb1,15
same,SPOT peptide array binding signal intensity,AgLsb4,24
same,SPOT peptide array binding signal intensity,AgMyo5,16
same,SPOT peptide array binding signal intensity,AgNbp2,660
same,SPOT peptide array binding signal intensity,AgRvs167,4.17
same,SPOT peptide array binding signal intensity,AgSho1,115
same,SPOT peptide array binding signal intensity,AgSla1-D1-D2,54
same,SPOT peptide array binding signal intensity,AgSla1-D3,11
same,SPOT peptide array binding signal intensity,CaAbp1-D1,266
same,SPOT peptide array binding signal intensity,CaAbp1-D2,313
same,SPOT peptide array binding signal intensity,CaBbc1,384
same,SPOT peptide array binding signal intensity,CaBem1-D1,686
same,SPOT peptide array binding signal intensity,CaBzz1-D1,475
same,SPOT peptide array binding signal intensity,CaBzz1-D2,308
same,SPOT peptide array binding signal intensity,CaCyk3,25
same,SPOT peptide array binding signal intensity,CaFus1,602
same,SPOT peptide array binding signal intensity,CaHof1,0.5
same,SPOT peptide array binding signal intensity,CaHse1,225
same,SPOT peptide array binding signal intensity,CaLsb1,4
same,SPOT peptide array binding signal intensity,CaLsb4,412
same,SPOT peptide array binding signal intensity,CaMyo5,47.8
same,SPOT peptide array binding signal intensity,CaNbp2,1460
same,SPOT peptide array binding signal intensity,CaRvs167,96.7
same,SPOT peptide array binding signal intensity,CaRvs167-3,1.75
same,SPOT peptide array binding signal intensity,CaSho1,691
same,SPOT peptide array binding signal intensity,CaSla1-D1-D2,982
same,SPOT peptide array binding signal intensity,CaSla1-D3,552
same,SPOT peptide array binding signal intensity,ScAbp1,74
same,SPOT peptide array binding signal intensity,ScBbc1,34
same,SPOT peptide array binding signal intensity,ScBem1-D1,88.5
same,SPOT peptide array binding signal intensity,ScBzz1-D1,48
same,SPOT peptide array binding signal intensity,ScBzz1-D2,102
same,SPOT peptide array binding signal intensity,ScCyk3,8.5
same,SPOT peptide array binding signal intensity,ScFus1,405
same,SPOT peptide array binding signal intensity,ScHof1,2
same,SPOT peptide array binding signal intensity,ScHse1,566
same,SPOT peptide array binding signal intensity,ScLsb1,56.8
same,SPOT peptide array binding signal intensity,ScLsb2,1
same,SPOT peptide array binding signal intensity,ScLsb3,350
same,SPOT peptide array binding signal intensity,ScLsb4,126
same,SPOT peptide array binding signal intensity,ScMyo3,41.5
same,SPOT peptide array binding signal intensity,ScMyo5,13
same,SPOT peptide array binding signal intensity,ScNbp2,846
same,SPOT peptide array binding signal intensity,ScPex13,586
same,SPOT peptide array binding signal intensity,ScRvs167,70.5
same,SPOT peptide array binding signal intensity,ScSho1,458
same,SPOT peptide array binding signal intensity,ScSla1-D1-D2,1260
same,SPOT peptide array binding signal intensity,ScSla1-D3,851
same,SPOT peptide array binding signal intensity,SpAbp1-D1,118
same,SPOT peptide array binding signal intensity,SpBbc1,17
same,SPOT peptide array binding signal intensity,SpBzz1-D1,573
same,SPOT peptide array binding signal intensity,SpBzz1-D2,16.8
same,SPOT peptide array binding signal intensity,SpCyk3,4
same,SPOT peptide array binding signal intensity,SpHof1,43.8
same,SPOT peptide array binding signal intensity,SpHof1-2,98
same,SPOT peptide array binding signal intensity,SpHof1-3,193
same,SPOT peptide array binding signal intensity,SpHse1,784
same,SPOT peptide array binding signal intensity,SpLsb1,15
same,SPOT peptide array binding signal intensity,SpLsb4,290
same,SPOT peptide array binding signal intensity,SpMyo1,32.5
same,SPOT peptide array binding signal intensity,SpNbp2,400
same,SPOT peptide array binding signal intensity,SpPex13,157
same,SPOT peptide array binding signal intensity,SpRvs167,34.5
same,SPOT peptide array binding signal intensity,SpSla1-D1-D2,30.5
same,SPOT peptide array binding signal intensity,SpSla1-D3,279
